For 8 molecules, z-score and composite z-score results are on record in PubChem BioAssay.

Active and inactive are the calls of the source.

The nature of assay [1]: optical density shifts of acrAB sulA E. coli – strain DRC41, OD650, 48 h, E. coli filamentation inducer project, primary screen (AID 1152).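 Also: E. coli MC1000 strain DRC41 lacking acrAB efflux pump and sulA.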 The note with it: higher = more signal, called active from +8 up or from −8 down.
Assay [2] is described as follows: probe aLefty1 binding on compound microarray – biochemical, small-molecule microarray, 635/667 nm fluorescence, primary screen (AID 1153).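 Also: score merges spot fluorescence with signal-to-noise ratio from the scanned slide images.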 The conditions noted are these: higher = more signal.
The nature of assay [3]: plasmodial surface anion channel blockers, osmotic lysis – cell-based, P. falciparum Indochina, OD700, 1 h, primary screen (AID 1154). The note with it: P. falciparum Indochina infected RBC osmotic lysis, higher = more signal, called active from +8 up or from −8 down.
The nature of assay [4]: plasmodial surface anion channel blockers, osmotic lysis – cell-based, P. falciparum Indochina, OD700, 2 h, primary screen (AID 1155).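 Also: lysis reports solute entry through the parasite surface anion channel PSAC.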 The conditions noted are these: P. falciparum Indochina infected erythrocytes, higher = more signal, called active from +8 up or from −8 down.
Assay [5] in a line: changes in parasitized red cell lysis, either direction – P. falciparum Indochina, OD700, 3 h, PSAC antagonist project, primary screen (AID 1156). The note with it: P. falciparum-infected erythrocytes, osmotic lysis, higher = more signal, called active from +8 up or from −8 down.
A short description of assay [6]: plasmodial surface anion channel blockers, osmotic lysis – cell-based, P. falciparum Indochina, OD700, 18 h, primary screen (AID 1157). The note with it: P. falciparum Indochina infected erythrocytes, osmotic lysis OD700, 18 h; higher = more signal, called active from +8 up or from −8 down.
Assay [7] can be described thus: S6 kinase pathway phospho-S6 level changes – cell-based, A549, cytoblot, luminescence, serum-stimulated, primary screen (AID 1158).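 Also: serum-stimulated A549 lung adenocarcinoma cells; signal is phosphorylated S6 detected by cytoblot immunostaining with HRP secondary.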 The note with it: 5 h, higher = more signal.
Assay [8] addresses NADPH oxidase 2 (Homo sapiens) (UniProt P04839). Description: compounds shifting NOX2 Amplex Red fluorescence – cell-based, HEK293-NOX2, PMA-stimulated, NOX inhibitor project, primary screen (AID 1159). Also: test concentration not given here. The conditions noted are these: 45 min, higher = more signal, called active from +8 up or from −8 down.
Assay [9] deals with NADPH oxidase 4 (Homo sapiens) (UniProt Q9NPH5). Description: compounds shifting NOX4 Amplex Red fluorescence – cell-based, HEK293-NOX4, tetracycline-induced, NOX inhibitor project, primary screen (AID 1160). The note with it: HEK293-NOX4, Amplex Red H2O2 fluorescence, 45 min; higher = more signal, called active from +8 up or from −8 down.
Assay [10] concerns the target NADPH oxidase 5 (Homo sapiens) (UniProt Q96PH1). Description: compounds shifting NOX5 Amplex Red fluorescence – cell-based, HEK293-NOX5, NOX inhibitor project, primary screen (AID 1161). The conditions noted are these: HEK293-NOX5, ionomycin, 45 min, higher = more signal.
The nature of assay [11]: compound effects on lung adenocarcinoma cell viability – A549, calcein-AM fluorescence, 48 h, basal, profiling panel (AID 1162). Also: test concentration not given here. The conditions noted are these: higher = more signal.
Assay [12] is described as follows: compound effects on differentiated 3T3-L1 adipocyte viability – cell-based, 3T3-L1 adipocytes, calcein-AM fluorescence, 48 h, basal, profiling panel (AID 1163). Also: test concentration not given here. The conditions noted are these: 3T3-L1 adipocytes viability, higher = more signal.
Assay [13] can be described thus: compound effects on hepatocellular carcinoma cell viability – HepG2, calcein-AM fluorescence, 48 h, basal, profiling panel (AID 1164). Also: test concentration not given here. The note with it: higher = more signal.
A short description of assay [14]: compound effects on multiple myeloma cell viability – MM1S, calcein-AM fluorescence, 48 h, basal, profiling panel (AID 1165).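 Also: viability of MM1S multiple myeloma cells under basal unstimulated conditions; test concentration not given here.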 The note with it: higher = more signal.
A short description of assay [15]: calcein-AM signal in unstimulated myeloma cells – cell-based, calcein-AM fluorescence, 48 h, PK04 Diversity Set, profiling panel (AID 1166).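 Also: cells grown under basal conditions without added stimulus; test concentration not given here.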 The note with it: RPMI8226 myeloma viability, higher = more signal.
Assay [16] in a line: JC-1 mitochondrial signal, unstimulated HepG2 cells – cell-based, JC-1 fluorescence, 24 h, 100 nL compound, profiling panel (AID 1167). Also: test concentration not given here. The note with it: HepG2 mitochondrial potential, higher = more signal.
Assay [17] can be described thus: JC-1 mitochondrial signal, unstimulated adipocytes – cell-based, JC-1 fluorescence, 3T3-L1 adipocytes, 24 h, 100 nL compound, profiling panel (AID 1168). Also: test concentration not given here. The note with it: JC-1 mitochondrial fluorescence, higher = more signal, called active from +8 up or from −8 down.
Assay [18] can be described thus: JC-1 mitochondrial signal, unstimulated myeloma cells – cell-based, JC-1 fluorescence, RPMI8226, 24 h, 100 nL compound, profiling panel (AID 1169). Also: test concentration not given here. The note with it: JC-1 mitochondrial potential fluorescence, higher = more signal.
A short description of assay [19]: JC-1 mitochondrial signal, unstimulated MM1S myeloma – cell-based, JC-1 fluorescence, 24 h, 100 nL compound, profiling panel (AID 1170). Also: test concentration not given here. The conditions noted are these: MM1S mitochondrial potential, higher = more signal.
Assay [20] in a line: resazurin metabolic signal in A549 cells – cell-based, resazurin fluorescence, 24 h, PK04 Diversity Set, profiling panel (AID 1171). Also: test concentration not given here. The conditions noted are these: A549 viability, higher = more signal, called active from +8 up or from −8 down.

Sequence of NADPH oxidase 4 (Homo sapiens) (Q9NPH5 whole entry, looked up): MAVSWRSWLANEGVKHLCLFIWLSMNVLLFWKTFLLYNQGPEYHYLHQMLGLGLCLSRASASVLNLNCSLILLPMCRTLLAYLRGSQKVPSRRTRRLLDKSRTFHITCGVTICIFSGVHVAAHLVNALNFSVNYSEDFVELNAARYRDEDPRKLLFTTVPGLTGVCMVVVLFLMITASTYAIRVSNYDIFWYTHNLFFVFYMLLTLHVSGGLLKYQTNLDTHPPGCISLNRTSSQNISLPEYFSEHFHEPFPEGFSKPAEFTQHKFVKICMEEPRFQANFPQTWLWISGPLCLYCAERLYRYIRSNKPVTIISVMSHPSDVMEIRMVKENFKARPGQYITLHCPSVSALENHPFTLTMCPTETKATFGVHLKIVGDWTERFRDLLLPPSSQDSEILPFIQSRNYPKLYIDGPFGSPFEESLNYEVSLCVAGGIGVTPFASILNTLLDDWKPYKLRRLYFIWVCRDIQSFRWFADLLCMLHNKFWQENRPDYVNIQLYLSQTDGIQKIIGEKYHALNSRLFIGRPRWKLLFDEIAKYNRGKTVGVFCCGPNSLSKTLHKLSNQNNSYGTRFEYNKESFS
Sequence of NADPH oxidase 2 (Homo sapiens) (P04839 whole entry, looked up): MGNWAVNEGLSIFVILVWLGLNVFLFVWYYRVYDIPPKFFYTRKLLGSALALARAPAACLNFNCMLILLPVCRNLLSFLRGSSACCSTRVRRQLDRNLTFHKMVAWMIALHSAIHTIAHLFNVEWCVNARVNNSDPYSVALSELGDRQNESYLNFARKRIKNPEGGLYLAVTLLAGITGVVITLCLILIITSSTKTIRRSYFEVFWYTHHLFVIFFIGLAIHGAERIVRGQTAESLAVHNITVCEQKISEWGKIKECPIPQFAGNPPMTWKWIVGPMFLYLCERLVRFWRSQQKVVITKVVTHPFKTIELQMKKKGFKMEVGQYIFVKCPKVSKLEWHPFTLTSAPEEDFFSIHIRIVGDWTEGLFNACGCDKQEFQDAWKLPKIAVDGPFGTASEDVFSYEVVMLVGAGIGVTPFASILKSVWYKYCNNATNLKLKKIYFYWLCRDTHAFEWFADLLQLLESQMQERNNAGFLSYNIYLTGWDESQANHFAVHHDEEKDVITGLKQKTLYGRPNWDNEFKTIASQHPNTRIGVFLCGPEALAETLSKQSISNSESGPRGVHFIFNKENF
Sequence of NADPH oxidase 5 (Homo sapiens) (Q96PH1 whole entry, looked up): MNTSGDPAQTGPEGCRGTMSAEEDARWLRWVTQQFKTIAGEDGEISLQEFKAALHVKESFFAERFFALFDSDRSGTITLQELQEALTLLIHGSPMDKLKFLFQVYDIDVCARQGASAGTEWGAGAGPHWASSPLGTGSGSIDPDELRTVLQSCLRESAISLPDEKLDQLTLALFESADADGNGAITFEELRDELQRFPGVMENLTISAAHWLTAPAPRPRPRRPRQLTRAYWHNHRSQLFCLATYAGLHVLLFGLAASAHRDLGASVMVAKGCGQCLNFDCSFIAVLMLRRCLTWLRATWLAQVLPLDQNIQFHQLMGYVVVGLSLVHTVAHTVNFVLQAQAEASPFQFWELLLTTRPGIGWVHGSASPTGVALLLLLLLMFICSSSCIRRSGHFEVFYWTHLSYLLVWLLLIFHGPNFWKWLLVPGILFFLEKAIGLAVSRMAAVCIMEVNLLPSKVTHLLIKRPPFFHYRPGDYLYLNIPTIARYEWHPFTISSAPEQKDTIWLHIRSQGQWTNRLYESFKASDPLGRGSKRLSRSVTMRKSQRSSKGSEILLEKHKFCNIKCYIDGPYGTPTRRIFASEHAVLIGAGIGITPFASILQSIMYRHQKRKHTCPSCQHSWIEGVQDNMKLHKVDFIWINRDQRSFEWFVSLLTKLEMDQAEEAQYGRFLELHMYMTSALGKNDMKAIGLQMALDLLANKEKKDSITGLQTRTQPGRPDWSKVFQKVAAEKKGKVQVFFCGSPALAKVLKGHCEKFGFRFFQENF

As for `O=C1OCCC=C[C@H]2OC34C=CCN(CCN5CCOCC5)C(=O)[C@H]3N(CCCCCO)C(=O)[C@@H]4C12` (stereo not given in full), the z-score is 0.725 (inactive) in assay [1]; 2.61 (inactive) in assay [3]; 0.535 (inactive) in assay [4]; 2.32 (inactive) in assay [5]; 0.305 (inactive) in assay [6]; -0.0483 in assay [7]. The z-score was 0.855 (inactive) in assay [8]; 0.393 (inactive) in assay [9]; 1.85 in assay [10]; 0.478 in [11]; 0.0858 in assay [12]; 1.02 in [13]. Also, the z-score in assay [14] was -0.0119; in assay [15], 0.218; in assay [16], 0.575; in [17] it was 0.172 (inactive); in assay [18] it was -0.152; in assay [19] it was -0.355. Moreover, the z-score in assay [20] is 0.203 (inactive). In assay [2], this molecule showed a composite z-score of -0.103.
Take `O=C1C2C=CC(C(O)c3cc(C(F)(F)F)cc(C(F)(F)F)c3)N(Nc3ccccc3)C2C(=O)N1c1ccccc1` (stereo not given): the z-score in assay [1] is -0.355 (inactive); in [3], 4.95 (inactive); in assay [4] it was 2.77 (inactive); in assay [5] it was -2.01 (inactive); in assay [6] it was 2.64 (inactive); in [7], -0.62. The z-score is 0.376 (inactive) in assay [8]; -4.65 (inactive) in [9]; -1.33 in [10]; 1.3 in [11]; -1.48 in assay [12]; 0.662 in assay [13]. For the same molecule, the z-score in assay [14] is -2.24; in assay [15], -3.52; in [16], -4.32; in assay [17], -1.36 (inactive); in assay [18], -0.982; in [19], -0.994. Further, the z-score in assay [20] was 0.626 (inactive). Moreover, the composite z-score in assay [2] is 0.345.
Regarding `COc1ccc([Si](C)(C)[C@@H]2[C@@H](CC(=O)N3CCC[C@H]3CO)O[C@]3(C(=O)N(Cc4cccc(I)c4)c4ccccc43)[C@H]2C)cc1`, the z-score was -0.423 (inactive) in assay [1]; 6.47 (inactive) in [3]; 0.966 (inactive) in assay [4]; 1.39 (inactive) in [5]; 0.917 (inactive) in [6]; 2.02 in assay [7]. Also, the z-score in assay [8] is 2.97 (inactive); in assay [9], 0.91 (inactive); in assay [10], 4.33; in assay [11], -1.08; in [12] it was 1.24; in assay [13], -2.59. For the same molecule, the z-score in assay [14] was -2.92; in assay [15] it was -4.52; in assay [16], -0.646; in [17], -0.0158 (inactive); in assay [18] it was -1.08; in assay [19] it was -1.48. Further, the z-score in assay [20] was -3.17 (inactive). The molecule further returned a composite z-score in [2] of -0.111.
With `CC(C)[Si](C#CCCCC#N)(O[C@H](c1ccccc1)c1cn(Cc2cccc(Cl)c2)nn1)C(C)C`, the z-score is 1.65 (inactive) in [1]; 0.614 (inactive) in assay [3]; 1.24 (inactive) in [4]; -0.187 (inactive) in assay [5]; 1.04 (inactive) in assay [6]; 0.573 in assay [7]. Besides, the z-score in assay [8] was -6.2 (inactive); in [9] it was 0.194 (inactive); in assay [10], 0.528; in assay [11], -1.13; in [12], -0.75; in [13] it was -0.626. Besides, the z-score was -0.883 in assay [14]; -4.19 in assay [15]; 6.65 in assay [16]; -0.108 (inactive) in assay [17]; -0.882 in assay [18]; -1.56 in assay [19]. For the same molecule, the z-score in assay [20] was 0.268 (inactive). Besides, in assay [2], the composite z-score came to 0.0496.
Take `Cc1ccc(C2C3C(=O)CC4C(=O)N(c5ccccc5)C(=O)C4C3CN2S(=O)(=O)c2ccc(C)cc2)cc1` (stereo not given): the z-score in assay [1] was -0.339 (inactive); in assay [3], 1.7 (inactive); in [4], 0.714 (inactive); in assay [5], 1.72 (inactive); in [6], 0.438 (inactive); in assay [7], -0.69. The z-score in assay [8] was 1.28 (inactive); in assay [9], 0.793 (inactive); in [10], -0.9; in assay [11], -0.105; in assay [12] it was -0.172; in assay [13], 0.261. Further, the z-score in assay [14] is 0.948; in [15], 0.563; in assay [16] it was 0.371; in assay [17] it was 0.134 (inactive); in assay [18], 0.515; in [19] it was -0.878. In assay [20], the z-score is -0.821 (inactive). The composite z-score in [2] worked out at 0.476.
Take `CN1C(=O)C2C=CC(C(O)c3ccc(F)cc3)N(N(c3ccccc3)c3ccccc3)C2C1=O` (stereo not given): the z-score in assay [1] is -1.46 (inactive); in assay [3], 0.362 (inactive); in assay [4] it was 1.27 (inactive); in assay [5], 0.39 (inactive); in assay [6] it was 1.17 (inactive); in assay [7], -1.16. In addition, the z-score is -0.948 (inactive) in assay [8]; -1.82 (inactive) in [9]; -1.39 in [10]; -0.631 in assay [11]; -2.01 in assay [12]; 0.153 in assay [13]. In addition, the z-score in assay [14] is 0.0431; in [15] it was -0.462; in assay [16], -1.03; in assay [17] it was -0.802 (inactive); in assay [18] it was 0.399; in assay [19], -1.03. Moreover, the z-score in [20] is -0.867 (inactive). Moreover, in [2], the composite z-score is -0.483.
Take `CCOC(=O)C[C@H]1[C@H](OC(=O)c2ccc(C(=O)c3ccccc3)cc2)[C@@H](NC(=O)Cc2ccc(OC)cc2)c2cc(OCCCO)ccc2N1C(=O)c1ccc2ccccc2n1`: the z-score is 0.378 (inactive) in [1]; 3.85 (inactive) in [3]; 1.05 (inactive) in [4]; -0.392 (inactive) in assay [5]; 0.604 (inactive) in [6]; -0.0822 in assay [7]. For the same molecule, the z-score in [8] was -1.03 (inactive); in assay [9], 0.492 (inactive); in assay [10] it was 1.53; in assay [11] it was 1.33; in [12] it was -0.121; in assay [13], 0.493. The z-score in assay [14] was -0.854; in assay [15], -0.614; in assay [16], 0.658; in assay [17], 2.22 (inactive); in assay [18], -0.234; in assay [19], 0.567. Further, in [20], the z-score is -0.383 (inactive). The composite z-score in assay [2] was 0.131.
On to `COc1ccc([Si](C)(C)[C@H]2[C@H](CCO)O[C@@]3(C(=O)N(Cc4ccccc4)c4ccc(N5CCCCC5=O)cc43)[C@@H]2C)cc1`, for which the z-score in assay [1] is 0.663 (inactive); in [3] it was 6.61 (inactive); in assay [4] it was 2.24 (inactive); in [5], 1.45 (inactive); in assay [6] it was 1.72 (inactive); in [7], 0.204. In addition, the z-score is -1.16 (inactive) in assay [8]; 0.636 (inactive) in assay [9]; 1.81 in [10]; -0.0531 in [11]; -0.627 in assay [12]; -3.62 in [13]. Further, the z-score was -2.03 in assay [14]; -4.53 in assay [15]; 2 in assay [16]; 0.355 (inactive) in assay [17]; -0.781 in assay [18]; 0.363 in assay [19]. Also, the z-score in assay [20] is -2.68 (inactive). The composite z-score in [2] was 0.0844.
